A collection of fitness landscapes (doi:10.1016/j.celrep.2020.107928)
Over roughly 81,000 sequences, “one-hybrid fitness for binding NBS DNA” has its median near -0.1; the highest 2% begin near 0.36. This is one part of a sample in which the highest values are shown more often than they occur.

B1: Caulobacter ParB omega fusion; a variant is named by its letters at X, in order, B8GW30 (parent)
chain: MESVVVGEPGMSEGRRGLGRGLSALLGEVDAAPAQAPGEQLGGSREAPIEILQRNPDQPRRTFREEDLEDLSNSIREKGVLQPILVRPSPDTAGEYQIVAGERAWRAAQRAGLKTVPIMVRELDDLAVLEIGIIENVQRADLNVLEEALSYKVLMEKFERTQENIAQTIGKSXSHVANXMRLLXLPDEVQSYLVSGELTAXHARAIAAAADPVALAKQIIEGGLSVRETEALARKAPNLSAGKSKGGRPPRVKDTDTQALESDLSSVLGLDVSIDHRGSTGTLTITYATLEQLDDLCNRLTRGI

Variants of: B1
Assay: one-hybrid fitness for binding NBS DNA (the Noc-binding site; scaled: cognate 1, non-cognate 0); higher = stronger binding
Details: with NBS DNA site
Summary of the method: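 Bacterial one-hybrid selection in E. coli USO rpoZ- hisB- pyrF- with a HIS3 reporter carrying the site 19 bp from the promoter, screening Caulobacter ParB libraries with four specificity codons randomised (NNS). Cells grew 48 hours at 37°C on M9-minus-histidine plus 0.1 mM IPTG and 5 mM 3-AT. Plasmids before and after selection were Illumina-sequenced, three replicate libraries pooled, and variants under 10 reads dropped. Fitness is the log change in variant-to-wild-type read ratio, rescaled to cognate 1, non-cognate 0.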

Row | Variant | one-hybrid fitness for binding NBS DNA
1 | DTKS | ≤ 0.2
2 | LKPK | ≤ 0.2
3 | HFKG | ≤ 0.2
4 | MFQS | ≤ 0.2
5 | CVRD | ≤ 0.2
6 | CFTS | ≤ 0.2
7 | THAL | ≤ 0.2
8 | VGWS | ≤ 0.2
9 | YYSE | ≤ 0.2
10 | CALW | ≤ 0.2
11 | QTVN | ≤ 0.2
12 | QTKP | 0.41
13 | QCKP | 0.332
14 | QTVP | ≤ 0.2
15 | QTKN | 0.56
16 | MGCR | ≤ 0.2
17 | YYNE | ≤ 0.2
18 | KRKG | 0.234
19 | SVHI | ≤ 0.2
20 | PNPM | ≤ 0.2
21 | QHHS | 0.386
22 | QHHD | ≤ 0.2
23 | QLHN | ≤ 0.2
24 | QLHS | 0.373
25 | QMHD | ≤ 0.2
26 | QAHS | 0.398

Row | Variant | one-hybrid fitness for binding NBS DNA
27 | QMHH | 0.221
28 | QHHH | 0.214
29 | QAHN | ≤ 0.2
30 | QMHS | 0.451
31 | QLHD | ≤ 0.2
32 | QAHH | ≤ 0.2
33 | HRHV | ≤ 0.2
34 | IEST | ≤ 0.2
35 | VWYL | ≤ 0.2
36 | EEFL | ≤ 0.2
37 | ILLI | ≤ 0.2
38 | QSHS | 0.381
39 | QSHN | ≤ 0.2
40 | QPHS | ≤ 0.2
41 | QCHS | 0.502
42 | QIHS | 0.281
43 | QSHH | ≤ 0.2
44 | CANC | ≤ 0.2
45 | RDTV | ≤ 0.2
46 | RRTY | 0.378
47 | RRTH | 0.509
48 | RSTY | ≤ 0.2
49 | RRTP | ≤ 0.2
50 | RRTD | ≤ 0.2
51 | RRTS | 0.661
52 | RCTH | 0.237

Row | Variant | one-hybrid fitness for binding NBS DNA
53 | RCTY | ≤ 0.2
54 | RRTN | 0.339
55 | SLHR | ≤ 0.2
56 | ENTM | ≤ 0.2
57 | LGQD | ≤ 0.2
58 | KSNT | ≤ 0.2
59 | PNLF | ≤ 0.2
60 | YVMG | ≤ 0.2
61 | DWYR | ≤ 0.2
62 | LYTY | ≤ 0.2
63 | QAAG | ≤ 0.2
64 | APTR | ≤ 0.2
65 | RCHH | 0.219
66 | PNAR | ≤ 0.2
67 | IYLD | ≤ 0.2
68 | QRCG | 0.343
69 | QRCC | 0.389
70 | QRCE | 0.223
71 | QCCC | ≤ 0.2
72 | QSCM | ≤ 0.2
73 | QSCC | ≤ 0.2
74 | QRCH | 0.52
75 | QRCF | 0.275
76 | QRCM | 0.397
77 | QCCN | ≤ 0.2
78 | QRCN | 0.397

Row | Variant | one-hybrid fitness for binding NBS DNA
79 | QCCM | ≤ 0.2
80 | LFGC | ≤ 0.2
81 | DFND | ≤ 0.2
82 | HHDK | ≤ 0.2
83 | NKRM | ≤ 0.2
84 | EPHG | ≤ 0.2
85 | TMRV | ≤ 0.2
86 | KINT | ≤ 0.2
87 | AVTK | ≤ 0.2
88 | QSFM | ≤ 0.2
89 | YMRR | ≤ 0.2
90 | QGHN | ≤ 0.2
91 | AHIF | ≤ 0.2
92 | DQPR | ≤ 0.2
93 | VTFK | ≤ 0.2
94 | PKYY | ≤ 0.2
95 | QRCQ | 0.382
96 | QSCQ | ≤ 0.2
97 | QRCS | 0.693
98 | QRCP | 0.249
99 | QRCD | 0.237
100 | ALAT | ≤ 0.2
101 | THPT | ≤ 0.2
102 | QTVI | ≤ 0.2
103 | QCKI | 0.405
104 | QRVI | ≤ 0.2

Row | Variant | one-hybrid fitness for binding NBS DNA
105 | QRKI | 0.52
106 | QTKI | 0.468
107 | QRPI | ≤ 0.2
108 | QTFI | ≤ 0.2
109 | QPKI | ≤ 0.2
110 | QSKI | 0.314
111 | KYRQ | ≤ 0.2
112 | YRRY | ≤ 0.2
113 | PRVL | ≤ 0.2
114 | QQIK | ≤ 0.2
115 | NLQI | ≤ 0.2
116 | TNPS | ≤ 0.2
117 | EPGN | ≤ 0.2
118 | FANT | ≤ 0.2
119 | SSVH | ≤ 0.2
120 | PPVW | ≤ 0.2
121 | SDIF | ≤ 0.2
122 | IYDC | ≤ 0.2
123 | RRET | 0.698
124 | RRWM | 0.23
125 | RRHT | 0.755
126 | RRGY | 0.36
127 | RPET | ≤ 0.2
128 | RRGK | 0.215
129 | RRHM | 0.294
130 | RCET | ≤ 0.2

Row | Variant | one-hybrid fitness for binding NBS DNA
131 | RRWT | 0.824
132 | RRHG | 0.362
133 | RRGT | 0.732
134 | DEAY | ≤ 0.2
135 | MGSC | ≤ 0.2
136 | KCYS | ≤ 0.2
137 | CWHL | ≤ 0.2
138 | DVFL | ≤ 0.2
139 | TRWG | ≤ 0.2
140 | YWSC | ≤ 0.2
141 | RGRT | ≤ 0.2
142 | DRRT | ≤ 0.2
143 | RRQQ | 0.268
144 | RRQT | 0.752
145 | RRLM | 0.228
146 | RRLT | 0.761
147 | RRQM | 0.273
148 | RRYT | 0.769
149 | RFLT | ≤ 0.2
150 | RRRT | 0.786
151 | TAWR | ≤ 0.2
152 | RMPQ | ≤ 0.2
153 | CKWG | ≤ 0.2
